These results are taken from PubChem BioAssay (Tox21).

The structures appear in SMILES notation. A number with no mark means an inactive call. Active and inactive are the calls of the source. Calls come from the whole dose curve.
% is set by controls: 0 for no effect and ±100 for the full control effect.

Chain of Thyrotropin-releasing hormone receptor (Homo sapiens) (P34981 whole entry, looked up): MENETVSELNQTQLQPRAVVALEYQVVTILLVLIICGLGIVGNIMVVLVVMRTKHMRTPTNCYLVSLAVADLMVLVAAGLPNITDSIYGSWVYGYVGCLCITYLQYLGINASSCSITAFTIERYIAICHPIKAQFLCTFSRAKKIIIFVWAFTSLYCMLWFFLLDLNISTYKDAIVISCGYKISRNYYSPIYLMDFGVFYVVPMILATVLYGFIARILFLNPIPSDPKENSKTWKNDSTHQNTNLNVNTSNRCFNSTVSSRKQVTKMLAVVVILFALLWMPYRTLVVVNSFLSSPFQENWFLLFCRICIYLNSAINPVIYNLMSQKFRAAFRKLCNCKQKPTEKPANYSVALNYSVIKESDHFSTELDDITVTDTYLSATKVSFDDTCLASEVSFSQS

The experiment concerns the target Thyrotropin-releasing hormone receptor (Homo sapiens) (UniProt P34981). Description: qHTS assay to identify small molecule agonists of the thyrotropin-releasing hormone receptor (TRHR) signaling pathway (AID 1346891).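 Note: HEK293 cells expressing TRHR with calcium dye readout.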 To be noted: TRHR-HEK293 calcium fluorescence, agonist mode; series mostly up to 57.6 µM; activation: at the top concentration. An excerpt: National Center for Advancing Translational Sciences [NCATS] NIH Chemical Genomics Center [NCGC] U.S. Environmental Protection Agency [EPA] National Institutes of Environmental Health Sciences [NIEHS] National Toxicology Program [NTP] Assay overview: Thyrotropin-releasing hormone (TRH) receptor (TRHR) is a G-protein-coupled receptor which binds the tripeptide thyrotropin releasing hormone. TRHR is found in the brain and, when bound by TRH, acts (through phospholipase C) to increase intracellular inositol trisphosphate. It plays a crucial role in the anterior pituitary where it controls the synthesis and secretion of thyroid stimulating hormone and prolactin. The TRHR-Hek293 assay is a cell-based assay, and it has the potential to screen G protein-coupled receptors. A compound/drug can either activate (agonist) or suppress (antagonist) GPCRs that can be monitored by levels of intracellular calcium. Using this assay, the Tox21 10K compound library was screened to identify potential TRHR agonists.
Assay Protocol Summary: The TRHR-Hek293 cells were dispensed at 1500cells/4uL/well in 1536-well black-clear bottom plates using a Multidrop dispenser. After the assay plates were incubated at a 37 C/5% CO2 incubator for 18 hours, 4 uL of Dye-Loading Solution was added to each well. The plates were incubated at 37 C for 2 hours. For agonist mode, 23 nL of compounds dissolved in DMSO, positive controls or DMSO only was transferred to the assay plate by a pin tool. The fluorescence intensity in the plates was measured using FDSS 7000EX kinetic plate reader for 3 min at 1 sec intervals. Each test compound was measured at 15 concentrations and in triplicates.
(In general: qHTS replaces the single test concentration by a dilution series.)
In the case of `O=C(N[C@H]1CN2CCC1CC2)c1ccc2c(c1)OCCO2`, the “activation” value was -0.0429%.
As to `O=C1CC[C@@]2(O)[C@H]3Cc4ccc(O)c5c4[C@@]2(CCN3CC2CC2)[C@H]1O5`, the “activation” value is -0.0405% [at 26.5 µM].
On to `COc1ccc2c(c1OC)C(=O)O[C@H]2[C@@H]1c2cc3c(cc2CCN1C)OCO3`, for which the “activation” value was -0.0765% [at 26.5 µM].
`CN(C)c1ccc(N=O)cc1`: the outcome was inactive.
`CC(C)(C)NCC(O)c1cc(Cl)c(N)c(C(F)(F)F)c1` (stereo not given): the “activation” value was 1.12% [at 26.5 µM].
Regarding `Nc1ccccc1C(=O)OCC(O)CO` (stereo not given), the “activation” value is -0.831% [at 26.5 µM].
In the case of `Nc1ccccc1C(=O)OCCc1ccccc1`, the result was inactive.
Take `CCOP(=O)(O)C(N)=O`: the “activation” value was 0.0113%.
As to `CCOP(=S)(S)OCC`, the “activation” value is -0.98%.
With `Cc1nc2ccccc2c(=O)n1-c1ccccc1Cl`, the “activation” value is -0.251%.
In the case of `NC(=O)CF`, the “activation” value was 0.0051%.
For `CCC1(CC)C(=O)NC(=O)NC1=O`, the “activation” value was -0.174% [at 26.5 µM].
As for `C=CCc1ccc(OC(=O)Cc2ccccc2)c(OC)c1`, the “activation” value is -0.0139%.
On to `C=CCOC(=O)C(C)(C)OC(=O)c1cc(-n2c(=O)cc(C(F)(F)F)n(C)c2=O)ccc1Cl`, for which the “activation” value was 0.0199%.
`Nc1cccc2ccccc12`: the outcome was inactive.
`C[C@@H]1C[C@@H]([C@H](O)CC2CC(=O)NC(=O)C2)C(=O)[C@@H](C)C1`: the outcome was inactive.
`N#CC1(N=NC2(C#N)CCCCC2)CCCCC1`: the “activation” value was -0.212%.
For the molecule `CCCN(CCC)c1c([N+](=O)[O-])cc(C(C)C)cc1[N+](=O)[O-]`, the result was inactive.
With `C[N+](C)(C)CCOC(=O)C(O)(c1ccccc1)c1ccccc1`, the “activation” value was 0.0072% [at 26.5 µM].
In the case of `O=C1c2ccccc2C(=O)N1SC(Cl)(Cl)Cl`, the result was inactive.
Consider `Cc1ncc(C[n+]2csc(CCO)c2C)c(N)n1`, for which the “activation” value was -0.0261%.
Take `CCCCC(CC)CO[N+](=O)[O-]` (stereo not given): the “activation” value is -0.711%.
On to `O=C(N/N=C/c1ccc([N+](=O)[O-])o1)c1cc([N+](=O)[O-])cc([N+](=O)[O-])c1O`, for which the “activation” value was -0.284% [at 26.5 µM].
The same measure, in the same setting: the figure for `COc1cc(CC(C)N)c(OC)cc1Br` (stereo not given) is 0.169%; for `O=C=NC1CCCCC1` it is 3.46%.
Same read-out and setting: the figure for `CC(C)(C)N(NC(=O)c1ccc(Cl)cc1)C(=O)c1ccccc1` is 2.5%.
Still for that read-out and setting: in the case of `CN1CC[C@]23c4c5ccc(O)c4O[C@H]2[C@@H](O)C=C[C@H]3[C@H]1C5` it was -0.054%; in that of `CC(C)(C)NCC(O)c1ccccc1Cl` (stereo not given), 0.566% [at 26.5 µM].
Consider `CCC(C)(C)c1ccc(O)c(C(C)(C)CC)c1`, for which the result was inactive.
Consider `O=C(NCNC(=O)NC1C(=O)NC(=O)N1CO)NC1C(=O)NC(=O)N1CO` (stereo not given), for which the “activation” value is -0.292%.
`CC(C)CCON=O`: the “activation” value was 0.0549%.
For the molecule `CCCCCl`, the “activation” value was 0.216%.
For `COCc1cnc(C2=NC(C)(C(C)C)C(=O)N2)c(C(=O)O)c1` (stereo not given), the “activation” value is -0.014%.
On to `CN1C[C@H](C(=O)N[C@]2(C)O[C@@]3(O)[C@@H]4CCCN4C(=O)[C@H](Cc4ccccc4)N3C2=O)C=C2c3cccc4[nH]cc(c34)C[C@H]21`, for which the outcome was inactive.
For the molecule `Cc1nc(N(C)C)nc(OC(=O)N(C)C)c1C`, the “activation” value is -0.459%.
Regarding `C[C@]12C=CC3=C4CCC(=O)C=C4CC[C@H]3[C@@H]1CC[C@@H]2O`, the outcome was inactive.
Turning to `O=C(NC(=O)c1cc(F)c(F)cc1Cl)Nc1cc(F)ccc1N1CCC(C(=O)O)CC1`, the “activation” value was -1.14% [at 26.5 µM].
Take `CC(Cl)C(=O)O` (stereo not given): the “activation” value is 0.0591%.
Turning to `Nc1ccc2c(c1)Cc1ccccc1-2`, the “activation” value is 0.447%.
With `OCCSSCCO`, the “activation” value is -0.81%.
